Assay outcomes: PubChem, Pan Lab, Icahn School of Medicine at Mount Sinai
Many of the other results were omitted from the sample, so hits are more common in it than they were.
RBX1-CUL1 inh – blocks human RBX1-Cullin-1 di-ubiquitin formation; P62877+Q13616; in vitro K48 di-Ub FRET, acceptor:donor ratio, 45 min; inhibition, % at 10 µM; 140,000 tested, 0.6% active; AID 1347404; in the data active means inhibition above about 25%
Numbers without * were called inactive.

SMILES	RBX1-CUL1 inh
CCOc1ccc(OCC)c(N2C(=O)NC(=O)/C(=C\c3cccs3)C2=O)c1	-7
CCOC(=O)c1cnc2ccc(OCC)cc2c1Nc1ccc(OCc2ccccc2Cl)cc1	-1
CCCCCCCCCCCCCCCC[n+]1ccc(/C=C/c2ccc(N(C)C)cc2)cc1	29*
CC(C)(CC(=O)Nc1scc(-c2cccs2)c1C(=O)O)CC(=O)Nc1scc(-c2cccs2)c1C(=O)O	-3
CCOC(=O)C1=C(C)N=c2s/c(=C/c3ccoc3)c(=O)n2C1c1ccc(OC)cc1 (stereo not given)	9
Clc1ccccc1C1NCCS1 (stereo not given)	31*
O=C1NN(c2ccc(Cl)cc2)C(=O)/C1=C/c1ccc2c(c1)OCO2	8
Cn1c(=O)n(C)c2cc(NS(=O)(=O)c3ccc(Br)cc3)c(NCc3ccccc3)cc21	-1
Cc1ccc2c(c1)nnn2S(=O)(=O)c1ccc([N+](=O)[O-])cc1	-5
Cc1c(Cl)cccc1NC(=O)C1CCN(c2ncnc3c2nc2n3CCCCC2)CC1	2
O=S(Cc1ccccc1F)c1nc(Cl)ns1 (stereo not given)	1
CCOc1ccccc1/C=C1\SC(=S)N(CC(=O)O)C1=O	4
CCOC(=O)c1ccccc1NC(=O)CSc1nc2cn(CC)nc2c(=O)n1Cc1ccc(Cl)cc1	-4
O=C(NCc1ccccc1OC(F)(F)F)C1CC(Cc2cccc(F)c2)=NO1 (stereo not given)	-7
CCn1c(SCc2ccccc2F)nc(=O)c2c(C(=O)OC)cc(C3CC3)nc21	-5
CN=C1CC=C(Br)C=C(C(=O)/C=C/c2ccc(Cl)cc2)C1=O	63*
N#CC1=c2s/c(=C\c3ccccc3C(F)(F)F)c(=O)n2C(=N)C(C#N)C1c1ccccc1C(F)(F)F (stereo not given)	4
CCOc1cc(/C=C2\C(=O)NN(c3ccccc3)C2=O)cc(Cl)c1OCCOc1cc(C)ccc1C	44*
CCc1ccc(C)c(OC(=O)c2ccc(C)cc2)c1	-7
Cc1ccccc1CCNC(=O)c1ccc2c(c1)nc1n2CCCCC1	10
CN(CCCCN1CCOCC1)C(=O)CCc1nnc(CCCCc2ccccc2)o1	9
C=CCc1cc(/C=C2\C(=O)NC(=O)N(c3ccc(Br)c(C)c3)C2=O)cc(OCC)c1O	2
CCc1ccc(/C=N/NC(=O)c2ccc(Cl)cc2O)s1	1
CC(=O)c1c(C)sc2c1ccc1ccccc12	1
CSc1ccccc1C(=O)NCc1c(C)ncc2c1CCN(C(=O)c1csc(C)n1)C2	0
SMILES	RBX1-CUL1 inh
CN=C1CC=CC=C(C(=O)/C=C/c2cccc(C(F)(F)F)c2)C1=O	81*
COc1cccc(CNC(=O)c2oc3c(c2C)-c2nn(Cc4cccc(Cl)c4)cc2CC3)c1	-15
COC(=O)/C(C#N)=C/c1c(OC)[nH]c2ccccc12	-10
CCn1ncc(/C=C/C(=O)c2ccccc2)c1C	1
O=C(Nc1ccc2cc3ccc(NC(=O)c4ccc(=O)oc4)cc3nc2c1)c1ccc(=O)oc1	40*
COc1ccc(C(=O)Nc2nc3c(s2)Cc2cc(OC)ccc2-3)cc1	40*
Cc1nn2c(-c3ccc(Cl)cc3Cl)nnc2s1	-9
Cc1ncsc1CCC(=O)NCc1nc(-c2cccc(NC(=O)C3CCCN(C)C3)c2)oc1C (stereo not given)	-1
COc1ccc(NC(=O)CSc2nc(-c3ccc(OC)c(OC)c3)ccc2C#N)c(OC)c1	-2
O=C1NC(=S)N(c2cccc(Cl)c2Cl)C(=O)/C1=C/c1ccc(N2CCOCC2)cc1	29*
Cc1ccccc1NC(=O)CSC1=Nc2ccccc2C2=NC(CCC(=O)NCc3ccccc3)C(=O)N12 (stereo not given)	10
CC1=Nn2c(nnc(C)c2=O)C1C(=O)c1ccccc1 (stereo not given)	-6
O=[N+]([O-])c1cc(C=Nc2c(Cl)cc(Cl)c(N=Cc3cc([N+](=O)[O-])c(O)cc3O)c2Cl)c(O)cc1O	108*
O=C1NC(=S)S/C1=C/C=C/c1ccccc1Cl	9
Cc1cc(Br)c(NC(=O)CN2CCC(C)CC2)cc1C	5
O=C(Nc1nccs1)c1cc(F)c(N2CCOCC2)c(F)c1F	2
CCCCCOc1ccc(C#N)c2ccccc12	7
Nc1nc2ccc(N)c(Cl)c2c(=O)[nH]1	-5
O=C(COc1ccccc1)N(Cc1cccnc1)c1nc2c(F)cc(F)cc2s1	3
CCCCCCCC(=O)Nc1ccc(N(C)C)cc1	-1
Cc1ccc(S(=O)(=O)Oc2c3c4n(c(=O)c2-c2ccccc2)-c2ccccc2C4(C)CCC3)cc1 (stereo not given)	-3
c1ccc(-c2cccc(-c3ccn[nH]3)c2)nc1	14
CCN(CC)c1ccc(/C=C2\SC(=Nc3ccc(Cl)c(Cl)c3)NC2=O)o1	29*
COc1ccc2oc(C(=O)c3coc4ccc(O)c(CN(C)C)c34)cc2c1	1
O=C1S/C(=C\c2cc(Br)c(O)c(Br)c2)C(=O)N1Cc1ccc(F)cc1	31*
OC1c2ccccc2CCc2sccc21 (stereo not given)	-2
O=C(CCC1CCCC1)Nc1cccc(Cl)c1	4
